Entries with a potency or affinity are not part of this list. Inconclusive results are not listed. Active and inactive are the calls of the source. Unless noted, how the calls were made is not given here.
What was measured:
[1] = RMG-1 ovarian cancer cell viability loss – cherry-pick, dose response (AID 687029;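 active means signal drop whose fitted half-maximal concentration is at most twice the top valid dose, in every test run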;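 further: cells exposed to compound for 96 hours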)
[2] = general cell-killing toxicity readout – plate reader, dry powder samples, cytotoxicity control for PAX8 inhibitor project, dose response (AID 743021)
[3] = toxicity toward immortalized ovarian surface epithelium – cell-based, plate reader, dry powder samples, cytotoxicity control for PAX8 inhibitor project, dose response (AID 743045);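 further: 0% = neutral control median and -100% = positive control median; more negative values mean more cell killing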
[4] = A2780 cell killing – plate reader, dry powder samples, cytotoxicity control, dose response (AID 743046);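 further: 0% = neutral control wells and -100% = cytotoxic reference compound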
[5] = IOSE-T80 viability loss, PAX8-independent line – cell-based, cherry-pick, selectivity assay for PAX8 inhibitor project, dose response (AID 687032;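 active means fitted half-maximal concentration for viability loss no higher than twice the top valid dose, in every repeat run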;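 further: cells exposed to compound for 96 h before reading; 0% = neutral control wells and -100% = 2 µM mitoxantrone kill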)
[6] = CMV-driven luciferase expression suppression in HEK293 – cell-based, luminescence, dry powder, counter-screen for Pax8 inhibitor project, dose response (AID 743020;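 active means signal-lowering compounds whose fitted half-maximal concentration is at or below twice the top tested dose in every run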;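 further: HEK293 cells stably expressing the CMV luciferase reporter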)
[7] = IGROV1 cell killing – plate reader, dry powder samples, PAX8 inhibitor project, dose response (AID 743043);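 further: more negative means fewer viable cells or more cytotoxicity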
[8] = OVCAR-3 cell viability loss – plate reader, dry powder samples, PAX8 inhibitor project, dose response (AID 743044); conditions: max activity: at 35 µM, hits give low values unless noted
[9] = OVCAR8 cell viability loss – plate reader, dry powder samples, PAX8 project, dose response (AID 743197)

Measured: max activity

Cc1cc(-c2n[nH]c(=S)n2/N=C/C(Br)=C/c2ccccc2)n[nH]1
inactive: [1] | [2]

OC[C@H]1O[C@@H](n2cnc3c(NCc4ccco4)ncnc32)[C@H](O)[C@@H]1O
inactive: [1] | [2]

O=C(/C=C/c1cccs1)NC(=S)NNC(=O)c1ccccc1O
inactive: [1] | [2]

CCN(CC)S(=O)(=O)c1cccc(NC(=O)Nc2cccc(C(F)(F)F)c2)c1
inactive: [1] | [2]

O=C(Nc1cccc(C(F)(F)F)c1)Nc1ccc(N2CCCC2)c(S(=O)(=O)Nc2ccccc2Cl)c1
inactive: [1] | [2]

CCOC(=O)N1CCC(NC(=O)c2ccc3c(c2)N=C(C)c2c(C)ccc(C)c2S3)CC1
inactive: [1] | [2]

CN(C)c1ncnc2c1nnn2C1OC(CO)C(O)C1O (configuration not stated)
inactive: [1] | [2]

O=c1[nH]c(-c2ccccn2)nc2sc(-c3ccccc3)cc12
inactive: [1] | [2]

Oc1ccc(Cc2ccccc2)c2cccnc12
inactive: [1] | [2]

Cc1ccc(S(=O)(=O)N2CCCCC2)cc1NC(=O)Cn1ncc(Cl)c(Cl)c1=O
inactive: [1] | [2]

COc1cc2c(c(OC)c1OC)-c1ccc(SC)c(=O)cc1C(NC=O)CC2 (configuration not stated)
inactive: [1] | [2]

COc1ccc(OC)c(-c2nnc3n2N=C(c2ccc(OC)c(OC4CCCC4)c2)CS3)c1
inactive: [1] | [2]

CCCCCC(CC(=O)NO)C(=O)NC(C(=O)N1CCCC1CO)C(C)C (configuration not stated)
inactive: [1] | [2]

CN(C)CCCN(C(=O)CCOc1ccccc1)c1nc2c(F)cccc2s1
inactive: [1] | [2] | [3] | [4]

COc1ccc2c3c([nH]c2c1)[C@@H](CO)N(C(=O)Nc1cccc(F)c1)CC31CCN(S(=O)(=O)c2cccc(C)c2)CC1
inactive: [5] | [6] | [2] | [7] | [8] -9.13% [at 8 µM, hits give low values] | [3] | [4] | [9]

C[C@H]1CCCCO[C@H](CN(C)C(=O)Nc2ccc(C(F)(F)F)cc2)[C@@H](C)CN([C@@H](C)CO)C(=O)c2cc(NS(=O)(=O)c3cccs3)ccc2O1
inactive: [5] | [6] | [2] | [7] | [8] -51.4% | [3] | [4] | [9]

C[C@H]1CN([C@@H](C)CO)S(=O)(=O)c2ccc(C#Cc3ccccc3F)cc2O[C@H]1CN(C)C(=O)c1ccc2c(c1)OCO2
inactive: [5] | [6] | [2] | [7] | [8] -13% | [3] | [4] | [9]

C[C@H]1CCCCO[C@H](CN(C)Cc2ccc(C(F)(F)F)cc2)[C@@H](C)CN([C@@H](C)CO)C(=O)c2cc(NC(=O)Nc3ccc(F)cc3)ccc2O1
inactive: [5] | [6] | [2] | [7] | [8] -16.7% | [3] | [4] | [9]

C[C@@H]1CCCCO[C@@H](CN(C)Cc2ccc(C(F)(F)F)cc2)[C@H](C)CN([C@@H](C)CO)C(=O)c2cc(NS(=O)(=O)c3ccc(Cl)cc3)ccc2O1
inactive: [5] | [6] | [2] | [7] | [8] -25.4% [at 8 µM, hits give low values] | [3] | [4] | [9]

CCCC(=O)N1CCN(c2ccc(NC(=O)c3ccc([N+](=O)[O-])o3)cc2)CC1
inactive: [1] | [2]

COc1ccc(-c2cc(C(F)(F)F)nc(S(=O)(=O)CCCC(=O)Nc3cc(C)on3)n2)cc1OC
inactive: [1] | [2] | [4]

Cc1ccc(S(=O)(=O)Nc2ccc3c(c2)C(=O)N([C@H](C)CO)C[C@H](C)[C@@H](CN(C)S(=O)(=O)c2ccc(F)cc2)OCCCC[C@H](C)O3)cc1
inactive: [5] | [6] | [2]

O=C(CCS(=O)(=O)c1ccccc1)Nc1nc2ccc(F)cc2s1
inactive: [1] | [2] | [3] | [4]

C[C@@H]1CCCCO[C@H](CN(C)Cc2ccncc2)[C@H](C)CN([C@H](C)CO)C(=O)c2cc(NC(=O)Nc3ccc(C(F)(F)F)cc3)ccc2O1
not listed: [1] | [8]
inactive: all other assays above

COc1ccc(NC(=O)Nc2ccc3c(c2)C(=O)N([C@@H](C)CO)C[C@@H](C)[C@@H](CN(C)Cc2ccc(C(F)(F)F)cc2)O3)cc1
inactive: [5] | [6] | [2] | [7] | [8] -14.9% [at 0.5 µM, hits give low values] | [3] | [4] | [9]

Source: PubChem BioAssay
